Data on 25 molecules can be found in PubChem BioAssay.

The structures appear in SMILES notation. Inconclusive results are not listed. Active and inactive are the calls of the source. Unless noted, the rule behind the calls is not given here.

Test [1] in a line: GFP-Q80 aggregate reduction, neuronal-like cells, cell-based, NGF-treated PC12, GFPQ80 (AID 1614).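 Note: lower means fewer inclusions and 0 means no inclusions at all.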 The following applies: PC12 NGF-treated GFP-polyQ80 inclusion reduction.
Test [2] is described as follows: compounds altering viability of human ES cells (AID 493140).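 Note: cells exposed to compounds for four days before counting.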 As to conditions: human embryonic stem cell survival screen; stronger effect = higher value.
The test system of test [3] is Aerobactin synthetase IucA (Klebsiella pneumoniae). The test can be described thus: inhibition of K. pneumoniae IucA enzyme – biochemical, Tocris library, absorbance (AID 1345561).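 Note: 100% = enzyme without compound and 0% = no enzyme.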 As to conditions: purified IucA enzyme assay, absorbance (OD) read-out; stronger effect = lower value;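 tested at 8 µM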.
The nature of test [4]: viability loss in pontine glioma line – cell-based, SU-DIPG-XIII, MIPE5.0, CellTiter-Glo, qHTS, dose response (AID 1347064; cut-off not given, nearly all actives have AC50 up to about 23 µM;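 for AC50: cells exposed to compound for 48 hours before the viability read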). The following applies: CellTiter-Glo ATP luminescence. A general note: In ATP-based viability assays light output follows the ATP content of the culture.
The nature of test [5]: viability loss in pontine glioma line – cell-based, SU-DIPG-XXV, MIPE5.0, CellTiter-Glo, qHTS, dose response (AID 1347065; cut-off not given, nearly all actives have AC50 up to about 26 µM;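 note: cells exposed to compound for 48 hours before ATP readout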). As to conditions: CellTiter-Glo ATP luminescence.
Test [6] can be described thus: growth inhibition of DIPG cells – cell-based, MIPE5.0 library, qHTS (AID 1347068; cut-off not given, nearly all actives have IC50 up to about 30 µM;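 for IC50: cells exposed to compound for 48 hours before viability readout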). The following applies: SU-DIPG-XXV viability. A general note: In qHTS, concentration-response curves come from the screen itself.
Test [7] can be described thus: growth inhibition of DIPG cells – cell-based, MIPE4.0 library, CellTiter-Glo luminescence, qHTS (AID 1347066; cut-off not given, nearly all actives have AC50 up to about 30 µM;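 note: cells exposed to compound for 48 hours before readout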). As to conditions: SU-DIPG-VI viability, CellTiter-Glo ATP luminescence.
The nature of test [8]: blockers of cellular phospholipid synthesis – cell-based, LOPAC library, screen 4, primary screen (AID 1347384). As to conditions: animal cells, phospholipid biosynthesis inhibition screen; at 10 µM.
The nature of test [9]: compounds altering circadian rhythm period length – cell-based, LOPAC library, luminescence reporter (AID 2774).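 Note: values are relative to mean of DMSO wells on each plate.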 The following applies: circadian reporter cells, at 7 µM, actives lie on both sides.
The subject of test [10] is Hepatitis C virus NS3 helicase. The test can be described thus: blockers of NS3h binding to ssDNA – biochemical, fluorescence polarization, LOPAC1280 library, primary screen (AID 687035; in the data active = inhibition above about 37%). The following applies: Purified HCV NS3 helicase, Cy5-dT15 ssDNA binding fluorescence polarization; stronger effect = higher value; concentration not given here. For orientation: Fluorescence polarisation rises when a labelled molecule tumbles more slowly, as on binding a larger partner.

Test [11] can be described thus: compounds altering Cy5-DNA-NS3h complex signal – biochemical, LOPAC1280, artefact control for HCV NS3 helicase inhibitor project (AID 687037). As to conditions: Cy5-DNA-NS3h complex fluorescence interference counterscreen.
Test [12] has as its target NAD(+) hydrolase SARM1 (Homo sapiens) (UniProt Q6SZW1). The test can be described thus: blocking NAD cleavage by SARM1 SAM-TIR – cell lysate, NAD-Glo luminescence (AID 1508614;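 active = compound whose remaining NAD level is above about 45 nM, limit read from the data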;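 note: higher remaining NAD means stronger inhibition of SARM1 NADase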). As to conditions: SAM-TIR HEK293T lysate NADase, at 1 µM, stronger effect = higher value.

NAD(+) hydrolase SARM1 (Homo sapiens), sequence (Q6SZW1 whole entry, looked up): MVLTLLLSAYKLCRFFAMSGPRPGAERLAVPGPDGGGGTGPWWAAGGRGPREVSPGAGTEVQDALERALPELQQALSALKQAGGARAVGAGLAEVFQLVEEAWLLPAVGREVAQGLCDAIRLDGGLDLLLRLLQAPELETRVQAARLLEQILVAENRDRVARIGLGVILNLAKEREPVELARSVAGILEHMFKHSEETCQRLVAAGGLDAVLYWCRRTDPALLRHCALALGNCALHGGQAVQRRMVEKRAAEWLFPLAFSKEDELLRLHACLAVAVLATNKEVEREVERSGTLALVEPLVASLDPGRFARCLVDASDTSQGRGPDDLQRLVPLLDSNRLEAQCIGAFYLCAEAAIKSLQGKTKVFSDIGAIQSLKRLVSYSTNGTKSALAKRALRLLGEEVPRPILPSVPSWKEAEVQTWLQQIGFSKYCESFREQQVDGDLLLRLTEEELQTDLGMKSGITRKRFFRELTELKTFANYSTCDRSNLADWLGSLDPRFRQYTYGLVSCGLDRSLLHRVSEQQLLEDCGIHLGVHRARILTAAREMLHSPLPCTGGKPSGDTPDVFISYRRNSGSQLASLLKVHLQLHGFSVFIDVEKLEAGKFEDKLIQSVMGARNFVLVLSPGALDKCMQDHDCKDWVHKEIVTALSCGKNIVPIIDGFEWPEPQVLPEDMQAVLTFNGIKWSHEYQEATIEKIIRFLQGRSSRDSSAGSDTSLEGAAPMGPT

In turn, `NC(Cn1ccc(=O)c(O)c1)C(=O)O` (configuration not stated) came in with an inclusion score in test [1] of 2. In addition, the survival in [2] was 11.3 (inactive).
One may read the remaining activity as the signal under treatment as a percentage of the control signal. A word on the AC50: it is the midpoint of the concentration-response curve, whichever way the signal moves. What is called IC50 is the midpoint of a concentration-inhibition curve. Consider `C[C@@]12C(=O)OC(=O)[C@]1(C)[C@H]1CC[C@@H]2O1`, for which the remaining activity in [3] was 119% (inactive). In addition, the results for the AC50 in test [4] and in test [5] were 2.95 µM (active) and 1.86 µM (active), respectively. In addition, the 50% inhibitory concentration (IC50) in test [6] is 2.95 µM (active).
`COc1c(OC)c2occc2c2oc(=O)ccc12`: in test [1], the inclusion score stood at 2.
Regarding `COc1c2ccoc2nc2c(OC)c(OCC(O)C(C)(C)O)ccc12` (configuration not stated), the survival in [2] is 4.17 (inactive).
In test [1], `COc1cc(C)c2c(=O)cc(-c3ccccc3)oc2c1` yielded an inclusion score of 1.
Still for that read-out and setting: with `COc1cc(OC)c2ccc(=O)oc2c1` the figure was 2.
As for `CCOC(=O)C1=C(O)C(=O)N(Cc2ccccc2)C1`, the remaining activity in test [3] was 101% (inactive). Besides, the result in test [5], in [7] and in [8] was inactive.
Take `NC1(C(=O)O)CCCC1`: the inclusion score in [1] stood at 2.
The same measure, in the same setting: to `NC1=NCCN1CC(=O)O` belongs 2.
For `O=c1[nH]c2cc(Cl)c(Cl)cc2[nH]c1=O`, the period change in [9] is 0.15 h (inactive).
As usually defined, the inhibition is the change of the read-out against control, counted positive when it falls. Molecule `CCN1CCCC1CNC(=O)c1cc(S(N)(=O)=O)ccc1OC` (configuration not stated) had an inclusion score in [1] of 1.5. The period change in test [9] is -0.06 h (inactive). For the same molecule, the survival in test [2] was 17.8 (inactive). Also, the inhibition in test [10] is -1% (inactive). Also, in test [11], the fluorescence ratio (interference) is 1.1 (inactive). Further, in [3], the remaining activity is 107% (inactive). Also, in [8], the molecule was called inactive. The remaining NAD in test [12] is 10 nM (inactive).
In test [1], `NC(=O)c1cccc(N)c1` showed an inclusion score of 2. In addition, the period change in test [9] was 0.16 h (inactive). Further, in test [10], the inhibition was 0% (inactive). Moreover, the fluorescence ratio (interference) in [11] was 1 (inactive). Also, in test [3], the remaining activity is 96.2% (inactive). The outcome in test [4], in test [5], in [7], in test [6] and in [8] was inactive.
Turning to `O=c1c(-c2ccc(O)cc2)coc2cc(O)ccc12`, the inclusion score in test [1] came to 2. In addition, the period change in test [9] was 0.115 h (inactive). Moreover, the survival in test [2] was 70.6 (inactive). In addition, the inhibition in [10] was -4% (inactive). Also, in test [11], the fluorescence ratio (interference) was 1 (inactive). Further, in test [3], the remaining activity is 111% (inactive). Further, the result in test [7], in test [6] and in [8] was inactive.
In test [1], `O=C(O)c1cc([N+](=O)[O-])ccc1NCCCc1ccccc1` came in with an inclusion score of 2. Further, the period change in test [9] was 0.025 h (inactive). In addition, the inhibition in [10] is -4% (inactive). Also, the fluorescence ratio (interference) in [11] was 1 (inactive). Also, the remaining activity in [3] was 93.2% (inactive). For the same molecule, in test [8], the outcome was inactive.
The molecule `C=NC(C(=O)NC1C(=O)N2C1SC(C)(C)C2C(=O)O)c1ccccc1` (configuration not stated) showed an inclusion score in test [1] of 2.
Consider `CC(CCc1ccc(O)cc1)NCCc1ccc(O)c(O)c1` (configuration not stated), for which, in test [9], the period change was 0.025 h (inactive). Besides, the survival in test [2] is 15.4 (inactive). The inhibition in [10] was -1% (inactive). For the same molecule, the fluorescence ratio (interference) in test [11] was 1 (inactive). For the same molecule, the remaining activity in [3] was 94.6% (inactive). In addition, the call in test [8] was inactive. Besides, in test [12], the remaining NAD is 10 nM (inactive).
In turn, `C[C@]12CCC3c4ccc(OS(=O)(=O)O)cc4CCC3C1CC[C@H]2O` (some centres not stated) came in with an inclusion score in [1] of 2.
With `CCCC(=O)Nc1ncnc2c1ncn2[C@@H]1O[C@@H]2COP(=O)(O)O[C@H]2[C@H]1OC(=O)CCC`, in test [3], the remaining activity was 106% (inactive). The remaining NAD in test [12] was 10 nM (inactive).
In the case of `CON`, the inclusion score in test [1] is 2.
Same read-out and setting: with `O=C(O)c1cc(=O)c2cccc(O)c2[nH]1` the figure was 1.
Still for that read-out and setting: with `CC(=O)N[C@@H]1[C@@H](O)[C@H](O)[C@@H](CO)O[C@H]1O` the figure was 2.
`COc1cc([C@@H]2c3cc4c(cc3[C@H](O)[C@H]3COC(=O)[C@@H]23)OCO4)cc(OC)c1OC`: the AC50 was 2.63 µM (active) in test [4] and 0.742 µM (active) in [5]. In addition, in [6], the IC50 is 0.934 µM (active).
The matching figures for `C=C1CC[C@@H]2[C@](C)(CO)[C@H](O)CC[C@@]2(C)[C@@H]1C/C=C1/C(=O)OC[C@H]1O`: 20.9 µM (active), 11.8 µM (active) and 20.9 µM (active).
For the molecule `O=C(O)c1c2ccccc2cc2ccccc12`, the inclusion score in test [1] worked out at 2. In addition, in test [3], the remaining activity was 101% (inactive).
Consider `COc1ccc(-c2cc(=O)c3c(O)cc(O[C@@H]4O[C@H](CO[C@@H]5O[C@@H](C)[C@H](O)[C@@H](O)[C@H]5O)[C@@H](O)[C@H](O)[C@H]4O)cc3o2)cc1O`, for which the molecule was classed as inactive in test [4], in [5], in test [7] and in test [6]. The remaining NAD in [12] is 10 nM (inactive).
